Data taken from PubChem BioAssay (EPA / NIEHS).
Results filed as inconclusive are left out. Activity calls are given as the source filed them. The calls were made as follows: active = hit-call score of the fitted dose curve at least 0.9, where 1 is the maximum; inconclusive = response in the unintended direction; inactive = score below 0.9.

Assays:
[1] = ATG_M_06_XSP1: Attagene TRANS-FACTORIAL Multi-Species (XSP1) HepG2 Assay for M06 Transcription Factor (Internal Marker) (AID 2283790)
Method in brief: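 This background-control readout tracks M06 reporter mRNA, measured by RT-PCR and capillary electrophoresis. HepG2 cells transiently carrying the GAL4-UAS reporter panel were dosed for 24 h with 3 nM 6-alpha-fluorotestosterone added for partial AR stimulation; increases were scored relative to DMSO.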

[2] = ATG_M_61_XSP1: Attagene TRANS-FACTORIAL Multi-Species (XSP1) HepG2 Assay for M61 Transcription Factor (Internal Marker) (AID 2283797)
Description: (§1) ATG_XSP1_multi-species_TRANS is a cell-based, multiplexed assay created by modifying the existing Attagene TRANS-FACTORIAL system to include a panel of nuclear receptors from some or all the following species: human (Homo sapiens), mouse (Mus musculus), frog (Xenopus laevis), zebrafish (Danio rerio), chicken (Gallus gallus), and turtle (Chrysemys picta). The ECOTOX-FACTORIAL format uses HepG2, a human liver cell line, with measurements taken at 24 hours after chemical dosing in a 24-well plate. Xsp1 included 3 nM 6-alpha-fluorotestosterone to partially stimulate the androgen receptor.ATG_M_61_XSP1 is one of 29 assay components measured or calculated from the ATG_XSP1_multi-species_TRANS assay. It is designed to make measurements of mRNA induction, a form of inducible reporter, as detected with fluorescence intensity signals by Reverse transcription polymerase chain reaction (RT-PCR) and Capillary electrophoresis technology.This assay endpoint, ATG_M_61_XSP1, was analyzed in the positive analysis fitting direction relative to DMSO as the negative control and baseline of activity. […] Furthermore, this assay endpoint can be referred to as a secondary readout, because this assay has produced multiple assay endpoints where this one serves a background control function. […]

[3] = system: zebrafish Peroxisome Proliferator-activated Receptor gamma (PPARg), gene 557037; assay: ATG_zfPPARg_XSP1: Attagene TRANS-FACTORIAL Multi-Species (XSP1) HepG2 Assay for zebrafish Peroxisome Proliferator-activated Receptor gamma (PPARg) (AID 2283801)
Method in brief: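 Trans-activation readout of chimeric zebrafish PPARg–GAL4 in transiently transfected human HepG2 cells, 24 h chemical exposure (medium includes 3 nM 6-alpha-fluorotestosterone). Reporter transcripts measured by RT-PCR and capillary electrophoresis, fitted as gain over DMSO.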

[4] = biological target: Nuclear receptor subfamily 1 group I member 2 (Mus musculus) (UniProt O54915); assay: ATG_mPXR_XSP1: Attagene TRANS-FACTORIAL Multi-Species (XSP1) HepG2 Assay for mouse Pregnane X Receptor (PXR) (AID 2283803)
Chain of Nuclear receptor subfamily 1 group I member 2 (Mus musculus) (O54915 whole entry, looked up): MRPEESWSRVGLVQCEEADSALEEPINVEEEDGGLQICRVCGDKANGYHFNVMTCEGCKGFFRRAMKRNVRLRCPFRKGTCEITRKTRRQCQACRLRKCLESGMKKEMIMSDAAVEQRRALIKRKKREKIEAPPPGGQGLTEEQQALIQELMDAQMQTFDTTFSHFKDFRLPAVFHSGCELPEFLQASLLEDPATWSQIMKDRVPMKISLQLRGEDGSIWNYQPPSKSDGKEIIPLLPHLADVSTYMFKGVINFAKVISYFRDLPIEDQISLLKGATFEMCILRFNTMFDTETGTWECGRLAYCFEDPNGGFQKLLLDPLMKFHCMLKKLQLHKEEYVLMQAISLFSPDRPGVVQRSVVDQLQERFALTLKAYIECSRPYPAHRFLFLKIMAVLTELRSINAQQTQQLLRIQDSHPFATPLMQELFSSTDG
Description: as §1, with “receptor.ATG_mPXR_XSP1” for “receptor.ATG_M_61_XSP1”, “technology.The” for “technology.This”, “endpoint ATG_mPXR_XSP1” for “endpoint, ATG_M_61_XSP1,”, “primary” for “secondary”, “reporter gene” for “background control”

[5] = biological target: human Thyroid hormone Receptor alpha (TRa), THRA (gene 7067) (UniProt P10827); assay: ATG_hTRa_XSP1: Attagene TRANS-FACTORIAL Multi-Species (XSP1) HepG2 Assay for human Thyroid hormone Receptor alpha (TRa) (AID 2283805)
Chain of human Thyroid hormone Receptor alpha (TRa), THRA (gene 7067) (P10827 whole entry, looked up, the tested form may be a part): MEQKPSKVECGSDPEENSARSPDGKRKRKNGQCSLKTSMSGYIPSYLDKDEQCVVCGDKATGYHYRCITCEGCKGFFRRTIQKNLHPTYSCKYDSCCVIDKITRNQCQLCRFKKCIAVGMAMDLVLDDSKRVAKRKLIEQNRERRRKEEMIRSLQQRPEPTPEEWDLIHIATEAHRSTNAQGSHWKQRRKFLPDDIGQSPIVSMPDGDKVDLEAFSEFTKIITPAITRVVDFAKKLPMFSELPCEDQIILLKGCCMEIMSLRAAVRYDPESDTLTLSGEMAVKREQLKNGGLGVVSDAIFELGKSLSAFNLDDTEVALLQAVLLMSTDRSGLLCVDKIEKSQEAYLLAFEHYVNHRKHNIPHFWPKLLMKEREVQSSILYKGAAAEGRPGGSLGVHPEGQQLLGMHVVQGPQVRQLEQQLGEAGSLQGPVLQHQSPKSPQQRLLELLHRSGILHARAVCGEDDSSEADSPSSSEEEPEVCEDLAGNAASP
Method in brief: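 Reporter transcripts from the human TRa-Gal4 TRANS unit quantified by RT-PCR, fluorescent labeling and capillary electrophoresis after 24 hours of chemical exposure in transfected HepG2 cells; medium contains 3 nM 6-alpha-fluorotestosterone. Positive direction fit against DMSO.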

[6] = biological target: zebrafish Thyroid Hormone Receptor alpha (TRa), thraa (gene 30670) (UniProt Q98867); assay: ATG_zfTRa_XSP1: Attagene TRANS-FACTORIAL Multi-Species (XSP1) HepG2 Assay for zebrafish Thyroid Hormone Receptor alpha (TRa) (AID 2283807)
Chain of zebrafish Thyroid Hormone Receptor alpha (TRa), thraa (gene 30670) (Q98867 whole entry, looked up): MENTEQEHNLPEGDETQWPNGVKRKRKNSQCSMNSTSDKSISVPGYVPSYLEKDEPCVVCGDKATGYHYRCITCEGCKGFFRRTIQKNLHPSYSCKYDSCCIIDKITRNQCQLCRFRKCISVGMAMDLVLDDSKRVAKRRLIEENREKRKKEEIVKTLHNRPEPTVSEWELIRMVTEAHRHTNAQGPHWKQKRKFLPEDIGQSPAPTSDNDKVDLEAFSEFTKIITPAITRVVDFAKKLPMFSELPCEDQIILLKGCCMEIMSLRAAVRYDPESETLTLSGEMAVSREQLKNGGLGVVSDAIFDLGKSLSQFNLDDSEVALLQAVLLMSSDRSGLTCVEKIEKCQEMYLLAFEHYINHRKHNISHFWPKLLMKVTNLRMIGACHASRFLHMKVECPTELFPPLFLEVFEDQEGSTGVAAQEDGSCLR
Description: as §1, with “receptor.ATG_zfTRa_XSP1” for “receptor.ATG_M_61_XSP1”, “technology.The” for “technology.This”, “endpoint ATG_zfTRa_XSP1” for “endpoint, ATG_M_61_XSP1,”, “primary” for “secondary”, “reporter gene” for “background control”

[7] = biological target: human Thyroid hormone Receptor beta (TRb), THRB (gene 7068) (UniProt P10828); assay: ATG_hTRb_XSP1: Attagene TRANS-FACTORIAL Multi-Species (XSP1) HepG2 Assay for human Thyroid hormone Receptor beta (TRb) (AID 2283808)
Chain of human Thyroid hormone Receptor beta (TRb), THRB (gene 7068) (P10828 whole entry, looked up, the tested form may be a part): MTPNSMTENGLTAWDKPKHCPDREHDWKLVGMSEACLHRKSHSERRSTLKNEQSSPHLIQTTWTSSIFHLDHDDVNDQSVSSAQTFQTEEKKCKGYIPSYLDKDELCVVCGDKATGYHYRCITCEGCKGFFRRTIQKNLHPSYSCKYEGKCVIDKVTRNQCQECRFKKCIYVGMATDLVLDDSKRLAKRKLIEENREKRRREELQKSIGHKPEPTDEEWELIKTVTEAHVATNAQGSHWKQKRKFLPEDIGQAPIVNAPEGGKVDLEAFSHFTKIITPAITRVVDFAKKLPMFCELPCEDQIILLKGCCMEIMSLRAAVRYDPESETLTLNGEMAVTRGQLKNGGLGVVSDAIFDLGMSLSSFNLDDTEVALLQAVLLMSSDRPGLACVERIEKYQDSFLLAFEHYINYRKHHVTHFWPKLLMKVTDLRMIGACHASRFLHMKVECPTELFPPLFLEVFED
Method in brief: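 Readout is reporter mRNA induction measured by RT-PCR, fluorescent labelling and capillary electrophoresis, fitted upward relative to DMSO. Transiently transfected human HepG2 cells expressing NR-Gal4 chimeras were dosed for 24 h, medium containing 3 nM 6-alpha-fluorotestosterone.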

[8] = ATG_XTT_Cytotoxicity_XSP1: Cytotoxicity Assessment in the Attagene TRANS-FACTORIAL Multi-Species (XSP1) HepG2 Assay (AID 2283810)
Method in brief: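 XTT viability readout taken at 24 hours post-dosing in HepG2 liver cells co-treated with 3 nM 6-alpha-fluorotestosterone. Signal loss relative to DMSO controls reflects cytotoxicity.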

Measured: AC50

CCCCC(CC)COC(=O)c1ccc(O)cc1 (stereo not drawn)
active: [8] 63.8 µM
inactive: all other assays above
